These results are taken from PubChem BioAssay (EPA / NIEHS).

SMILES strings stand for the structures. Inconclusive results are not listed. A structure can be active in one record and inactive in another. The source made the active and inactive calls. How the source made its calls: active means hit-call score of the fitted dose curve at least 0.9, where 1 is the maximum; inconclusive means response in the unintended direction; inactive means score below 0.9.

This experiment in a line: TOX21_p53_BLA_p5_viability: Viability Assessment in the Tox21 HCT-116 p53 Agonism Beta-lactamase Assay, Phase 5 (AID 2283600). The text has this:
TOX21_p53_BLA_p5 is a cell-based, single-readout assay that uses HCT116, a human intestinal cell line, […] in a 1536-well plate.TOX21_p53_BLA_p5_viability is an assay readout measuring cellular ATP content and detected with CellTiter-Glo Luciferase-coupled ATP quantitation.TOX21_p53_BLA_p5_viability used a type of viability reporter where loss-of-signal activity can be used to understand changes in the cell viability. Furthermore, this assay endpoint can be referred to as a secondary readout, because this assay has produced multiple assay endpoints where this one serves a viability function. To generalize the intended target to other relatable targets, this assay endpoint is annotated to the cell cycle intended target family, where the subfamily is cytotoxicity.
Thawing Method: Place 14 mL of pre-warmed thaw medium into a 15 mL of conical tub. Remove the vial of cells to be thawed from liquid nitrogen and thaw rapidly by placing at 37C in a water bath with gentle agitation for 1-2 minutes. Decontaminate the vial by wiping with 70% ethanol before opening in a biological safety cabinet. Transfer the vial contents drop-wise into 14 mL of thaw medium in a sterile 15-mL conical tub. Centrifuge cells at 900 rpm for 4 minutes and resuspend in thaw medium. Transfer contents to the T75 tissue culture flask containing Thaw Medium and place flask in a humidified 37C/5% CO2 incubator. Switch to growth medium at first passage.Propagation Method: Aspirate medium, rinse once in DPBS, add 0.25% Trypsin/EDTA and swirl to coat the cell evenly. Add an equal volume of Growth Medium to inactivate Trypsin after 2-3 minutes incubation at 37C. Centrifuge cells at 900 rpm for 4 minutes and resuspend in growth medium. Cell should be passage or fed at least twice a week.Assay Protocol: Harvest cells from culture in growth medium and resuspend in assay medium. 2.2 Dispense 4000 cells/5 uL/well into 1536-well black/clear bottom plates using a Multidrop dispenser. After the cells were incubated at 37C for 5 hours, 23 nL of compounds dissolved in DMSO were transferred to the assay plate by a PinTool resulting in a 217-fold dilution. Incubate the plates for 16 hours at 37C, 5% CO2. Add 1 uL of 6X LiveBLAzer FRET B/G (CCF4-AM) Substrate Mixture to each well using a BioRAPTR dispenser and incubate the plates at room temperature for 2 hours. Measure fluorescence intensity at 460 and 530 nm emission and 405 nm excitation by an Envision detector. Data is expressed as the ratio of 460nm/530nm emissions. Add 4 uL of Cell-titer Glo to each well using BioRAPTR and incubate the plates at room temperature for […]. For cell viability readout that measures cytotoxicity, 4 ul/well of CellTiter-Glo reagent was added into the assay plates using a Flying Reagent Dispenser. After 30 min incubation at room temperature, the luminescence intensity in the plates was measured using a ViewLux plate reader.
In the case of `COC(C)(C)CCCC(C)CC=O` (stereo not given), the result was inactive. As to `C=C[Si]1(C)O[Si](C)(C=C)O[Si](C)(C=C)O[Si](C)(C=C)O1` (stereo not given), the result was inactive. Still for that read-out and setting: the same measure for `CC(C)CCCCCCc1ccc(OCCOCCO)cc1`: “inactive”. For `COCCOCCOCCO`, the outcome was inactive. For `OCc1ccc(Cl)cc1Cl`, the molecule was called inactive.

On to `CC(=O)C1(C)CC2=C(CCCC2(C)C)CC1C` (stereo not given), for which the molecule was classed as inactive. Consider `CCC(Cl)C(Cl)C(Cl)CC(Cl)C(Cl)C(C)Cl` (stereo not given), for which the molecule was called inactive. The same measure, in the same setting: the same measure for `CCCCCCCCCCCCCC(=O)OCC(O)CO` (stereo not given): “inactive”. `CCC(C)c1cc([N+](=O)[O-])cc([N+](=O)[O-])c1OC(=O)OC(C)C` (stereo not given): the call was inactive. On to `COC(C)(C)CCO`, for which the result was inactive. For the molecule `CCCCC1(COC(=O)CCC(=O)O)C(=O)N(c2ccccc2)N(c2ccccc2)C1=O`, the molecule was classed as inactive.

Take `CCCCC1CCC(O)CC1` (stereo not given): the molecule was called inactive.

In the case of `C[Si](C)(C)O[Si](C)(C)C`, the molecule was called inactive. Take `C=C(C#N)C(=O)OCC`: the result was inactive. Broadly, the AC50 is the concentration at which the activity in the assay is half-maximal. For `CN(C)CCOc1ccc(/C(=C(/CCCl)c2ccccc2)c2ccccc2)cc1`, the outcome was inactive and the AC50 is 59.8 µM (active).

Consider `O=C1c2ccccc2C(=O)c2c(O)ccc(O)c21`, for which the molecule was called inactive. Regarding `OCCOCCN1CCN(C2=Nc3ccccc3Sc3ccccc32)CC1`, the call was inactive.

`C1CCCCC1`: the molecule was classed as inactive.

For the molecule `N[C@@H](Cc1cc(I)c(Oc2cc(I)c(O)c(I)c2)c(I)c1)C(=O)O`, the molecule was called inactive. For the molecule `CCOc1ccccc1O`, the call was inactive.

As for `CC(C)(C)CC(C)(C)c1ccc(OCCOCC[N+](C)(C)Cc2ccccc2)cc1`, the outcome was inactive and the concentration at half-maximal activity (AC50) is 73.6 µM (active). As to `C#CC(C)(O)CC(C)C` (stereo not given), the molecule was called inactive. The same measure, in the same setting: the same measure for `CC(C)=CCCC(C)CCOC=O` (stereo not given): “inactive”; for `O=c1[nH]c(=O)c2cn[nH]c2[nH]1`: “inactive”. The same measure, in the same setting: in the case of `CC(C)c1ccccc1O` it was “inactive”. Consider `Cc1c(Cl)cccc1[N+](=O)[O-]`, for which the molecule was classed as inactive.

With `CC(C)CC(C)CC(O)CC(C)C` (stereo not given), the result was inactive. On the same count and under the same terms, the same measure for `C=CC(=O)OCCCC`: “inactive”; for `O=C(O)c1cccnc1C(=O)O`: “inactive”. For the molecule `C[C@H](CCC(=O)NCC(=O)O)[C@H]1CC[C@H]2[C@@H]3[C@H](O)C[C@@H]4C[C@H](O)CC[C@]4(C)[C@H]3C[C@H](O)[C@]12C`, the molecule was classed as inactive.

`CCN(CC)C(=O)N(CC)CC`: the result was inactive. Turning to `CCc1cc(Cc2cc(CC)cc(C(C)(C)C)c2O)c(O)c(C(C)(C)C)c1`, the half-maximal activity concentration (AC50) was 20.1 µM (active). For `CC(=O)c1c(C)c([N+](=O)[O-])c(C(C)(C)C)c([N+](=O)[O-])c1C`, the molecule was classed as inactive. With `CCc1cc(C(C)(C)C)c(O)c(C(C)(C)C)c1`, the call was inactive.

Consider `CC1(C)C2=CCCC(C)(C)[C@]23CC[C@H]1C3`, for which the molecule was classed as inactive. For `c1ccc2cc(Nc3ccc(Nc4ccc5ccccc5c4)cc3)ccc2c1`, the molecule was classed as inactive. Turning to `C#CC(C)N(C)C(=O)Nc1ccc(Cl)cc1` (stereo not given), the outcome was inactive. On to `CC(C)OCCO`, for which the molecule was called inactive.
